Data taken from PubChem BioAssay (NCATS).
Values joined by “and” are separate entries in the source; they are usually repeats but may differ in a detail not shown here. Equal values may be shown once. Active and inactive are the calls of the source. Unless noted, calls follow the shape of the dose curve; as a rule, active = well fitted cell-killing curve with a large enough effect; inconclusive = small, poorly fitted or top-dose-only effect; inactive = flat fitted curve, though single readings scatter.

Experiments:
[1] = Cell Viability - LYMP2-006 (AID 978); also: series mostly up to about 92 µM; nearly all actives have a fitted effect of over 60% in size
In short: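 In this cytotoxicity screen, the human lymphoblastoid line grew in complete medium with test compounds for 24 hr at 37 C. Cellular ATP served as the viability signal.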

[2] = Cell Viability - LYMP2-007 (AID 979);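 also: cells exposed to compound for 24 h before reading; nearly all actives have a fitted effect of over 60% in size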
In short: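 Human lymphoblastoid cells (2500/well) were plated in complete medium, incubated 5 hr at 37 C, then exposed to compounds for 24 hr at 37 C. Intracellular ATP was read by CellTiter-Glo luminescence after 30 min at room temperature; AC50 from Hill fits.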

[3] = Cell Viability - LYMP2-008 (AID 980); also: nearly all actives have a fitted effect of over 60% in size
In short: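 Human lymphoblastoid cells (2500/well) were plated, held 5 hr at 37 C, then exposed to compounds for 24 hr at 37 C in complete medium. Intracellular ATP was read by CellTiter-Glo luminescence; AC50 from Hill-fitted concentration-response.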

[4] = Cell Viability - LYMP2-012 (AID 982);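 also: cellular ATP by luciferase luminescence where a drop means cytotoxicity; cells exposed to compound for one day before reading; nearly all actives have a fitted effect of over 55% in size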
[5] = Cell Viability - LYMP2-014 (AID 983); also: series mostly up to about 92 µM; nearly all actives have a fitted effect of over 50% in size
In short: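 Human lymphoblastoid cells (2500/well) were pre-incubated 5 hr at 37 C, then exposed to compounds in complete medium for 24 hr at 37 C. Intracellular ATP was read by CellTiter-Glo luminescence after 30 min at room temperature; AC50 from Hill fits.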

[6] = Cell Viability - LYMP2-016 (AID 984); also: nearly all actives have a fitted effect of over 55% in size
In short: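 Concentration-dependent ATP depletion measured in LYMP2-016 lymphoblastoid cells, 24 h, 37 C; luciferase-based luminescent detection; Hill-equation AC50.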

[7] = Cell Viability - LYMP2-018 (AID 985);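 also: compound exposure lasted 24 hr at 37 °C; nearly all actives have a fitted effect of over 50% in size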
In short: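 Human lymphoblastoid cells (2500/well) were pre-incubated 5 hr at 37 C, then exposed to compounds for 24 hr at 37 C in complete medium. Viability was read as intracellular ATP by CellTiter-Glo luminescence; AC50 values came from Hill-equation fits.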

[8] = Cell Viability - LYMP2-024 (AID 988); also: nearly all actives have a fitted effect of over 60% in size
In short: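 Human lymphoblastoid cells (2500/well) in complete medium were preincubated 5 hr at 37 C, then exposed to compounds for 24 hr at 37 C. Intracellular ATP was read by CellTiter-Glo luminescence; AC50 from Hill-equation fits of concentration-response data.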

[9] = Cell Viability - LYMP2-026 (AID 989); also: nearly all actives have a fitted effect of over 50% in size
In short: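 Human lymphoblastoid cells (2500/well) in complete medium were preincubated 5 hr at 37 C, then exposed to compounds for 24 hr at 37 C. Cellular ATP was read by CellTiter-Glo luminescence; AC50 from Hill-equation fits of concentration-response data.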

[10] = Cell Viability - LYMP1-002 - Assay at 24 hr (AID 993)
In short: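 Human lymphoblastoid LYMP1-002 cells, 2500/well in complete medium, were treated with compounds for 24 h at 37 C; intracellular ATP was read by CellTiter-Glo luminescence. AC50 values came from Hill-equation fits of qHTS concentration-response data.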

[11] = qHTS Assay for Identification of Small Molecule Inducers of Hypoxia Response (AID 2120; active = well fitted curve in the direction sought with a large enough effect in the signal ratio, with a control signal flat, not every such curve was filed as active; inconclusive = small, poorly fitted or top-dose-only effect, or a change in a side signal; inactive = no such curve, though single readings can be large or run the other way; the % refers to the signal ratio)
In short: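 HRE-beta-lactamase reporter in CellSensor HRE-bla ME-180 cells, 2500 cells/well in Opti-MEM with 0.5% dialyzed FBS; compounds tested as titration series, 17 h at 37 degrees C. CCF4 substrate 2.5 h at room temperature; AC50 from 460/530 nm ratio.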

[12] = biological target: Estrogen receptor (Homo sapiens) (UniProt P03372); experiment: qHTS assay for small molecule antagonists of estrogen receptor alpha signaling (AID 588513; active = well fitted curve in the direction sought with a large enough effect in the signal ratio, with a control signal flat, not every such curve was filed as active; inconclusive = small, poorly fitted or top-dose-only effect, or effect the other way, or a change in a side signal; inactive = no such curve, though single readings can be large or run the other way; the % refers to the signal ratio; also: potency is read from the fitted curve at half-maximal effect)
In short: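 Antagonist-mode qHTS in ER-alpha-UAS-bla HEK 293 cells: compound titration, 0.5nM estradiol for 18 h, CCF4 fluorescence, Hill-derived IC50.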

[13] = biological target: Estrogen receptor (Homo sapiens) (UniProt P03372); experiment: qHTS assay for small molecule agonists of estrogen receptor alpha signaling (AID 588514; calls by dose curve; also: potency is read from the fitted curve at half-maximal effect; nearly all actives have a fitted effect of over 70% in size)
In short: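 ER-alpha-UAS-bla GripTite HEK 293 cells in medium with 2% charcoal/dextran-treated FBS were treated with compound titrations at 37 C for 18 hrs; beta-lactamase reporter read by CCF4 fluorescence after 2 hrs at RT.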

[14] = biological target: Androgen receptor (Homo sapiens) (UniProt P10275); experiment: qHTS assay for small molecule antagonists of androgen receptor signaling (AID 588516; active = well fitted curve in the direction sought with a large enough effect in the signal ratio, with a control signal flat, not every such curve was filed as active; inconclusive = small, poorly fitted or top-dose-only effect, or effect the other way, or a change in a side signal; inactive = no such curve, though single readings can be large or run the other way; the % refers to the signal ratio; also: potency is read from the fitted curve at half-maximal effect)
In short: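 Compounds tested in titration against 10 nM R1881 in AR-responsive bla reporter HEK 293 cells; CCF4 fluorescence (460/530 nm) after 16 h exposure gave IC50 and efficacy.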

[15] = biological target: Peroxisome proliferator-activated receptor gamma (Homo sapiens) (UniProt P37231); experiment: qHTS assay for small molecule agonists of peroxisome proliferator-activated receptor gamma signaling (AID 588536; active = well fitted curve in the direction sought with a large enough effect in the signal ratio, with a control signal flat, not every such curve was filed as active; inconclusive = small, poorly fitted or top-dose-only effect, or effect the other way, or a change in a side signal; inactive = no such curve, though single readings can be large or run the other way; the % refers to the signal ratio)
In short: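 GeneBLAzer PPAR-gamma-UAS-bla HEK293 cells in 1% charcoal/dextran-treated FBS medium were treated 16 h at 37 C with compounds. Beta-lactamase activity was read by CCF4 ratio (460/530 nm). Response was normalized to 2 uM rosiglitazone (100%) and DMSO, then Hill-fitted for EC50 and efficacy.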

[16] = biological target: Peroxisome proliferator-activated receptor gamma (Homo sapiens) (UniProt P37231); experiment: qHTS assay for small molecule antagonists of peroxisome proliferator-activated receptor gamma signaling (AID 588537; active = well fitted inhibition curve with a large enough effect in the signal ratio, with a control signal flat, not every such curve was filed as active; inconclusive = small, poorly fitted or top-dose-only effect, or effect the other way, or a change in a side signal; the % refers to the signal ratio;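 also: reporter cells co-stimulated with 50 nM rosiglitazone agonist during compound treatment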)
In short: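 PPAR-gamma-UAS-bla HEK293 cells (3000/well, 1% charcoal/dextran-stripped FBS) were preincubated 6-6.5 h at 37 C, given titrated compounds, then stimulated with 50 nM rosiglitazone for 16 h. Beta-lactamase activity was read with CCF4 dye; IC50 came from Hill fits.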

[17] = qHTS assay for small molecule agonists of retinoid X receptor alpha signaling (AID 588544; calls by dose curve); conditions: HEK293T RXRa-UAS-bla, beta-lactamase reporter, 18 h; 530 nm emission
[18] = biological target: Retinoic acid receptor RXR-alpha (Homo sapiens) (UniProt P19793); experiment: as above
[19] = biological target: Thyroid hormone receptor beta (Homo sapiens) (UniProt P10828); experiment: qHTS assay for small molecule agonists of thyroid hormone receptor beta signaling (AID 588545; calls by dose curve)
In short: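 Compounds were tested as agonists in TR-UAS-bla-GripTite HEK 293 cells. After 18 hrs at 37 C, CCF4 substrate was added and fluorescence read after 2 hrs at room temperature.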

[20] = qHTS assay for small molecule antagonists of retinoid X receptor alpha signaling (AID 588546); conditions: HEK293T RXRa-UAS-bla, beta-lactamase ratio, antagonist mode; measured here: W530 green channel, cytotoxicity proxy;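 also: cells stimulated with 9-cis-retinoic acid as agonist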
In short: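 Beta-lactamase reporter inhibition, read as CCF4 fluorescence ratio (ex 405, em 460/530 nm) after 2 h at RT. HEK293T UAS-bla cells, 2500/well, were stimulated with 9-cis-RA at 500 or 100 nM final alongside test compound for 18 h at 37 C.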

Sequence of Thyroid hormone receptor beta (Homo sapiens) (P10828 whole entry, looked up): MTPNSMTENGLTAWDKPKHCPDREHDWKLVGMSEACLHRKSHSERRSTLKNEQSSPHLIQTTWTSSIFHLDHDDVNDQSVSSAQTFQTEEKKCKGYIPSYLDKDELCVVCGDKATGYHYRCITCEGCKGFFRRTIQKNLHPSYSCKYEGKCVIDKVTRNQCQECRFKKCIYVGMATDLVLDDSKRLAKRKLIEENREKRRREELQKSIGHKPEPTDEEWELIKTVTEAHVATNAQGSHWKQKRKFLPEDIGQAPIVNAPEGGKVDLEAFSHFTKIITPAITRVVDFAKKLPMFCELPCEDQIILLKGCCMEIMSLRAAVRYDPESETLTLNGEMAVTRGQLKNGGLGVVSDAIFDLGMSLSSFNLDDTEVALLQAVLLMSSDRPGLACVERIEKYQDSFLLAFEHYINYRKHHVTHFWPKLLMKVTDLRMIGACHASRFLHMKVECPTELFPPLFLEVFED
Sequence of Peroxisome proliferator-activated receptor gamma (Homo sapiens) (P37231 whole entry, looked up): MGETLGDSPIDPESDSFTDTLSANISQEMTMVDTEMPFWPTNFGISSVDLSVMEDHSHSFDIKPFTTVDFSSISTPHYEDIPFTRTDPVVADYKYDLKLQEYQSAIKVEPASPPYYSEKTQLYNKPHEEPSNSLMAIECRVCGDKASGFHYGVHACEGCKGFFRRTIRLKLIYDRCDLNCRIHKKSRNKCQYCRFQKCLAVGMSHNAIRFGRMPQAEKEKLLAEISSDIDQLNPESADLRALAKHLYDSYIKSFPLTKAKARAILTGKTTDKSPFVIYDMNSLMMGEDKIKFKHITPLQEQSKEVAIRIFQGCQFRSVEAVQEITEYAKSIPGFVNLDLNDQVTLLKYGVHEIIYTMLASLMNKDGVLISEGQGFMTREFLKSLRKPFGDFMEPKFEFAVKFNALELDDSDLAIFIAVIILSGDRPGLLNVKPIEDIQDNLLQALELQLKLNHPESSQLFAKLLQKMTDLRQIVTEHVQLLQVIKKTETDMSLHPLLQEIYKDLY
Sequence of Retinoic acid receptor RXR-alpha (Homo sapiens) (P19793 whole entry, looked up): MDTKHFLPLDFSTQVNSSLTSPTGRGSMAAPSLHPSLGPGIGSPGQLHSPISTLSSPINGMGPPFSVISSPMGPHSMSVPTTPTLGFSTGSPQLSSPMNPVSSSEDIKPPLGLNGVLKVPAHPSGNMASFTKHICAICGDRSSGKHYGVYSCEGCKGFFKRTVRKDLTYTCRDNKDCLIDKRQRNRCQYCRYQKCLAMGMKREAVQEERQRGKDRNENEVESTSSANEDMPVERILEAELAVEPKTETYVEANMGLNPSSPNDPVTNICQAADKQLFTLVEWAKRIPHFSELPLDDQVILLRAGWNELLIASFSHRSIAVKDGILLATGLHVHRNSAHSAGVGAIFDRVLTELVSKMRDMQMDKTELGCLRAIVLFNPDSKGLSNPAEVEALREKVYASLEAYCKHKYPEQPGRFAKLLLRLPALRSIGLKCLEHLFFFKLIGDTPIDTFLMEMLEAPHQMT
Sequence of Estrogen receptor (Homo sapiens) (P03372 whole entry, looked up): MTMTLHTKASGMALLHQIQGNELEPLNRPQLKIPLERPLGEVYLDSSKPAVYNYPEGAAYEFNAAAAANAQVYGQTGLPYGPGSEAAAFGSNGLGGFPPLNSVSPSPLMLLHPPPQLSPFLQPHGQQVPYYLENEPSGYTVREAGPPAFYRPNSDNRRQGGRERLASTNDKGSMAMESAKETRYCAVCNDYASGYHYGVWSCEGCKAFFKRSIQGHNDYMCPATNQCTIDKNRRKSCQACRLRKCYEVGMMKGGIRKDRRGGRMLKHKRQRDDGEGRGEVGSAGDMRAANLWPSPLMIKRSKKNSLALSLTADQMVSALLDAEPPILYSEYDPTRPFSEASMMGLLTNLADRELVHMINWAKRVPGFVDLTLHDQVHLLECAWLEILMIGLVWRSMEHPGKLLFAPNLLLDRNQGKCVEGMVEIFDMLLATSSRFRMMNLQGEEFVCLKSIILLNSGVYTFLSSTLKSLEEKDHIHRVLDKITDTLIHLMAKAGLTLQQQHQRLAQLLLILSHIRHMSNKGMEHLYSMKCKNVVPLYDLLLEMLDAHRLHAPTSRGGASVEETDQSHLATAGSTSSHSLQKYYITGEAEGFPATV
Sequence of Androgen receptor (Homo sapiens) (P10275 whole entry, looked up): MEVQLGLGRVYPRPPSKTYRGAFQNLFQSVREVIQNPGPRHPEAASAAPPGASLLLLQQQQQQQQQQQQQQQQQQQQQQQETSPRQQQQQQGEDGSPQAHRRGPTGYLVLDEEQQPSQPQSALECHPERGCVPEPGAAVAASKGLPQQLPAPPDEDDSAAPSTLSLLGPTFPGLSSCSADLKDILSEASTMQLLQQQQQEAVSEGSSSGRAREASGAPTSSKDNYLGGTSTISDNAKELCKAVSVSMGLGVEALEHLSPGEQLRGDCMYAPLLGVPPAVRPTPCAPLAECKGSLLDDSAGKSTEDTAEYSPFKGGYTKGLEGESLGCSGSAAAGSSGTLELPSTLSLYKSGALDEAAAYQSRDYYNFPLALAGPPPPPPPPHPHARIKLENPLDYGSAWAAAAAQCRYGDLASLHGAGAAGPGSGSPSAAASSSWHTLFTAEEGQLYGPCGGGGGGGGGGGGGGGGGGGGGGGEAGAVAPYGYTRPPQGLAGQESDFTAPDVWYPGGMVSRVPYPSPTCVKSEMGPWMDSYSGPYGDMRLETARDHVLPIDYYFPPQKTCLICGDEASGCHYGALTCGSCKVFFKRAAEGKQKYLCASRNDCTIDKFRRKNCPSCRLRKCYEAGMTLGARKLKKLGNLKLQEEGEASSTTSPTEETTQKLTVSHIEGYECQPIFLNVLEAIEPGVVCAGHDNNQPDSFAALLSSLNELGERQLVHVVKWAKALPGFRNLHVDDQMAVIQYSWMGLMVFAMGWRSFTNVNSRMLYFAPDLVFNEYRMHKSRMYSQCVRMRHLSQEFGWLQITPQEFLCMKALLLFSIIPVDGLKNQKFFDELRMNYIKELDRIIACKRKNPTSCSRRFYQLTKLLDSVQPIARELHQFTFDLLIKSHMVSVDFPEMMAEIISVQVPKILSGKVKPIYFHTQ

C[C@H]1CCCC(=O)CCC/C=C/c2cc(O)cc(O)c2C(=O)O1
active: Potency [12] 14.1 µM [inconclusive] | Potency [13] 0.01 µM | Potency [14] 44.7 µM
17.7%: max response [20]
-13.4% and 26.9%: max response [17]
inactive: Potency [1] | Potency [2] | Potency [3] | Potency [4] | Potency [5] | Potency [6] | Potency [7] | Potency [8] | Potency [9] | Potency [10] | outcome [11] | outcome [15] | Potency [16] | Potency [18] | outcome [19]
